The nature of test [1]: viability loss in pontine glioma line – cell-based, SU-DIPG-XVII, MIPE5.0, CellTiter-Glo, qHTS, dose response (AID 1347060).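 On AC50: cells exposed to compound for 48 hours before viability readout.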 The settings on record: CellTiter-Glo ATP luminescence.
A short description of test [2]: viability loss in pontine glioma line – cell-based, SU-DIPG-XIII, MIPE4.0, CellTiter-Glo, qHTS, dose response (AID 1347061; cut-off not given, nearly all actives have AC50 up to about 37 µM;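 further: cells exposed to compound for 48 hours before readout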). The note with it: CellTiter-Glo ATP luminescence.
Test [3] is described as follows: viability loss in pontine glioma line – cell-based, JHH-DIPG-1, MIPE4.0, CellTiter-Glo, qHTS, dose response (AID 1347062; cut-off not given, nearly all actives have AC50 up to about 27 µM;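 on AC50: cells exposed to compound for two days before readout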). The note with it: JHH-DIPG-1 viability, CellTiter-Glo ATP luminescence.
Test [4] in a line: viability loss in pontine glioma line – cell-based, SU-DIPG-IV, MIPE4.0, CellTiter-Glo, qHTS, dose response (AID 1347063; cut-off not given, nearly all actives have AC50 up to about 30 µM;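 further: compound exposure lasted 48 hours before the viability readout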). The settings on record: CellTiter-Glo ATP luminescence. (Cellular ATP, detected with luciferase, serves as a proxy for viable cell number.)
Test [5] can be described thus: viability loss in pontine glioma line – cell-based, SU-DIPG-XIII, MIPE5.0, CellTiter-Glo, qHTS, dose response (AID 1347064; cut-off not given, nearly all actives have AC50 up to about 23 µM;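 on AC50: cells exposed to compound for 48 hours before the viability read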). The settings on record: CellTiter-Glo ATP luminescence.
The nature of test [6]: viability loss in pontine glioma line – cell-based, SU-DIPG-XXV, MIPE5.0, CellTiter-Glo, qHTS, dose response (AID 1347065).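 Further: cells exposed to compound for 48 hours before ATP readout.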 The note with it: CellTiter-Glo ATP luminescence.
Test [7] can be described thus: growth inhibition of DIPG cells – cell-based, MIPE4.0 library, CellTiter-Glo luminescence, qHTS (AID 1347066; cut-off not given, nearly all actives have AC50 up to about 30 µM;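 further: cells exposed to compound for 48 hours before readout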). The settings on record: SU-DIPG-VI viability, CellTiter-Glo ATP luminescence.
Test [8] can be described thus: JHH-DIPG-1 glioma cell viability, MIPE5.0 library, CellTiter-Glo luminescence, qHTS (AID 1347067).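 Further: cells exposed to compound for 48 hours before readout.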 The settings on record: JHH-DIPG-1 glioma viability, CellTiter-Glo ATP luminescence.
Test [9] in a line: growth inhibition of DIPG cells – cell-based, MIPE5.0 library, qHTS (AID 1347068; cut-off not given, nearly all actives have IC50 up to about 30 µM;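 on IC50: cells exposed to compound for 48 hours before viability readout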). The settings on record: SU-DIPG-XXV viability. A general note: qHTS replaces the single test concentration by a dilution series.
A short description of test [10]: viability loss with induced miR-34 in A549 – imaging, A549 dox-inducible miR-34, nuclei and caspase counts, primary screen (AID 1347080;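 active means compounds whose cell count with miR-34 switched on is under 0.7 times the count with it off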). The note with it: A549 miR-34 inducible, Hoechst nuclei count, 48 h.
The nature of test [11]: MELAS cybrid and Rieske KO viability enhancers – cell-based, MELAS cybrids, Rieske KO mouse fibroblasts, CellTiter-Glo, primary screen (AID 1508586;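 active means mean z-score across replicates of 1.96 or higher in either the MELAS or the Rieske mutant cell line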;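 further: z relative to plate mean and SD of compound and empty wells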). The note with it: low glucose.
Test [12] in a line: compounds altering circadian rhythm period length – cell-based, LOPAC library, luminescence reporter (AID 2774; call rule not given here;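 further: values are relative to mean of DMSO wells on each plate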). The settings on record: circadian reporter cells, at 7 µM, actives lie on both sides.
The test system of test [13] is Hepatitis C virus NS3 helicase. Kind of test: blockers of NS3h binding to ssDNA – biochemical, fluorescence polarization, LOPAC1280 library, primary screen (AID 687035; in the data active means inhibition above about 37%). The settings on record: Purified HCV NS3 helicase, Cy5-dT15 ssDNA binding fluorescence polarization; stronger effect = higher value; concentration not given here. For orientation: In fluorescence polarisation assays a small probe gives low polarisation when free and higher when bound to something large.

Test [14] in a line: compounds altering Cy5-DNA-NS3h complex signal – biochemical, LOPAC1280, artefact control for HCV NS3 helicase inhibitor project (AID 687037; call rule not given here). The settings on record: Cy5-DNA-NS3h complex fluorescence interference counterscreen.
Test [15] deals with Aerobactin synthetase IucA (Klebsiella pneumoniae, hypervirulent). The experiment in a line: biochemical IucA inhibition screen of LOPAC library by absorbance (AID 1346212; call rule not given here;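 further: 100% = no compound wells and 0% = no enzyme wells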). The settings on record: IucA enzyme assay, absorbance (OD) readout; stronger effect = lower value;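 tested at 8 µM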.
Test [16] is described as follows: liver-stage malaria parasite load reduction – cell-based, known kinase inhibitor set, luminescence, hepatoma host viability (AID 624392; call rule not given here;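 further: infected cells incubated roughly two days before readout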). The settings on record: Plasmodium liver stage in hepatoma cells, luciferase luminescence, concentration not given here; liver cell % of control: measured here: host liver cell viability; parasite % of control: stronger effect = lower value.

A short description of test [17]: compounds altering HSF1 focus formation in cells – imaging, Selleck Cancer Library (AID 1347162; in the data active means plate-normalised HSF1 focus index below about 0.46). The note with it: human cells, HSF1 nuclear foci imaging, at 10 µM; SSMD: measured here: HSF1 foci SSMD mean; cell count: measured here: cell number; plate-normalised HSF1 focus index: stronger effect = lower value.
Where [18] appears, read: stronger effect = lower value, cell number ratio, induced over uninduced.
Setting [19] is: measured here: relative caspase fold change +Dox/-Dox.
Where [20] appears, read: measured here: total cells with miR-34 induction, stronger effect = lower value.
Where [21] appears, read: measured here: total cells without miR-34 induction.
Where [22] appears, read: MELAS cybrid survival, CellTiter-Glo 48 h, stronger effect = higher value.
The mark [23] stands for this setting: Rieske KO mouse fibroblast survival, CellTiter-Glo 72 h.

The structures appear in SMILES notation. Several values for one entry are separate records, joined by “and”; a condition that tells them apart may be missing. Equal values may be shown once. Records with an inconclusive call do not appear. Activity calls are given as the source filed them. Unless noted, cut-off not given; nearly all actives show AC50 up to about 26 µM.

In the case of `CCc1c(C(=O)C(N)=O)c2c(OCC(=O)O)cccc2n1Cc1ccccc1`, the result in [1], in [2], in test [3], in test [4], in [5] and in test [6] was inactive. For the same compound, the outcome in test [7], in [8] and in test [9] was inactive. The fold change was 0.89 (inactive) in [10] (setting [18]) and 1.11 in [10] (setting [19]). In addition, the values for the cell count in test [10] (setting [20]) and in [10] (setting [21]) were 7750 and 8710, respectively. The z-score in test [11] (setting [22]) was -0.413 (inactive); in [11] (setting [23]) it was 0.396.

For the compound `O=C(O)c1cc[c]([Hg][Cl])cc1`, the period change in test [12] is 0.155 h (inactive). Besides, in test [13], the inhibition (usually the drop in the measured response relative to a control, in per cent) is -5% (inactive). Moreover, the fluorescence ratio (interference) in [14] is 1 (inactive). Further, the remaining activity (commonly the signal under treatment as a percentage of the control signal) in test [15] is -1.2% (active).

`N[C@@H](CCl)C(=O)O`: the period change in [12] was 0.125 h (inactive). The inhibition in test [13] is -3% (inactive). In addition, the fluorescence ratio (interference) in test [14] was 1 (inactive). Also, the remaining activity in [15] is 104% (inactive).

Take `Cc1ccccc1-n1c(Cn2ncc3c(N)ncnc32)nc2cccc(C)c2c1=O`: the result in [1], in [2], in [5], in [6], in test [8] and in test [9] was inactive. Also, the fold change in test [10] (setting [18]) was 0.903 (inactive); in [10] (setting [19]), 0.968. The cell count in test [10] (setting [20]) amounted to 8570; in test [10] (setting [21]), 9490. Further, the z-score in test [11] (setting [22]) was -0.332 (inactive); in test [11] (setting [23]), 0.957.

`Cc1ccccc1-n1c(Cn2cnc3c(N)ncnc32)nc2cccc(C)c2c1=O`: the liver cell % of control in test [16] was 91.8% and 81.8% and 99.4%. In addition, in test [16], the parasite % of control was 49.6% (inactive) and 56.6% (inactive) and 61.4% (inactive). Moreover, the result in test [1], in test [5], in test [6], in test [8] and in test [9] was inactive. Also, the AC50 (as a rule, the concentration giving half of the maximal activity seen) in test [2] was 4180 nM (active); in test [3], 1320 nM (active); in test [4] it was 105 nM (active); in [7], 743 nM (active). In [17], this compound had an SSMD of 2.3. Also, the cell count in test [17] was 6650. Further, the plate-normalised HSF1 focus index in [17] was 1.12 (inactive).

For the compound `C[C@]12COC(=O)C[C@@H]1CC[C@@H]1[C@@H]2CC[C@@]2(C)[C@H]1CC[C@]2(C)O`, the result in test [1], in test [2], in test [3], in test [4], in test [5] and in test [7] was inactive. The call in [8] and in test [9] was inactive. The values for the z-score in test [11] (setting [22]) and in test [11] (setting [23]) were 0.293 (inactive) and 0.228, respectively.

For `COC(=O)[C@]12CCC(C)(C)C[C@H]1[C@H]1C(=O)C=C3[C@@]4(C)C=C(C#N)C(=O)C(C)(C)[C@@H]4CC[C@@]3(C)[C@]1(C)CC2`, the AC50 was 3720 nM (active) in [1]; 2640 nM (active) in [2]; 590 nM (active) in test [3]; 469 nM (active) in test [4]; 3720 nM (active) in test [5]; 2090 nM (active) in test [6]. For the same compound, the AC50 was 743 nM (active) in test [7] and 833 nM (active) in test [8]. Moreover, the half-inhibitory concentration (IC50) – broadly, the concentration at which inhibition is half-maximal – in test [9] is 10500 nM (active).

`O=C(O)CNC(=O)c1c(O)c2ccccc2n(Cc2ccccc2)c1=O`: the compound was called inactive in [1], in test [2], in test [3], in [4], in test [5] and in test [6]. In addition, the compound was classed as inactive in test [7], in [8] and in test [9]. In addition, the figures for the fold change in [10] (setting [18]) and in [10] (setting [19]) were 1.05 (inactive) and 0.358, respectively. The cell count is 8330 in test [10] (setting [20]) and 7930 in test [10] (setting [21]). For the same compound, the z-score in test [11] (setting [22]) is -0.124 (inactive); in test [11] (setting [23]), -0.159.

(Values after PubChem BioAssay.)
